This is a sample that favours compounds with a hit; in the whole collection about 28% have one here.
CYP2C9 inhib – blockers of cytochrome P450 2C9 activity – biochemical, luminescence, ADME assay, primary screen | P11712 | CYP2C9 Supersomes, luciferin-H conversion | inhibition, % at 5 µM | hit rate 20% among 96,000 | AID 777, 2007;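 active means blocking of liver enzyme CYP2C9 beyond about 50% at 5 µM, limit read from the data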
Target sequence (P11712 whole entry, looked up): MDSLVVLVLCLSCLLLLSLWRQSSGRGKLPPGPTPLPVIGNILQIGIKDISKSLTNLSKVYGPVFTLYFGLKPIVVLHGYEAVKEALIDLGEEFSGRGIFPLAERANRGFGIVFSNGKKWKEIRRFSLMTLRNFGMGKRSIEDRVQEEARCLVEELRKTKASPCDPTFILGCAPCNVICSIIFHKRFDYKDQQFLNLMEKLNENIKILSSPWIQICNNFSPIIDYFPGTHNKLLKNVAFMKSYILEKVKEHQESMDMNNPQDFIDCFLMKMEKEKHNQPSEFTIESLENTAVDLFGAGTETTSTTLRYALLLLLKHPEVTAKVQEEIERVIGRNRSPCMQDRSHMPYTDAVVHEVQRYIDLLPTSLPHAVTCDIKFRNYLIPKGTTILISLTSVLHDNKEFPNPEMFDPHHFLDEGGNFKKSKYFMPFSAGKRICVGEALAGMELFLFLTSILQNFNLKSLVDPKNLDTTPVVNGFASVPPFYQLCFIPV
CYP2C19 activ – human CYP2C19 activators, primary screen, biochemical, luminescence; AID 1025, 2008; 96,000 tested, under 10 active; Cytochrome P450 2C19 (Homo sapiens), P33261; recombinant CYP2C19, luciferin-H EGE luminescence; active compounds read high; 0 = fully inhibited enzyme, 1 = untreated enzyme; activation factor at 5 µM;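 active means activation factor of at least 2 at 5 µM in the primary screen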;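 further: 0 = wells with 2.5 mM tranylcypromine and 1 = vehicle-only wells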
CYP2C19 inhib – blockers of cytochrome P450 2C19 activity – biochemical, luminescence, ADME assay, primary screen; P33261; CYP2C19 Supersomes, luciferin-H EGE luminescence, 30 min; inhibition, % at 5 µM; hit rate 21% among 96,000; AID 778, 2007;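 active means CYP2C19 inhibition above a set limit at 5 µM in the primary screen, cut at about 50% in these data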;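 further: plate controls were negative control wells for no effect and 2.5 mM tranylcypromine positive control for full effect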
D1 mod – D1 CRE-luciferase signal change, two-sided – cell-based, HEK293 D1, dopamine EC30, D1 allosteric modulator project, primary screen; D(1A) dopamine receptor (Homo sapiens), P21728; dopamine EC30 potentiation; actives deviate in either direction; B-score at 10 µM; hit rate 5.9% among 58,000;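 active means luminescence count or its row- and column-corrected plate score outside the 99.7% band of the plate's sample wells, on either side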
hDAT+cocaine – changed hDAT dopamine uptake under cocaine IC80, either direction, primary screen, cocaine antagonist project, cell-based, LLC-PK1 hDAT, [14C]-dopamine uptake, MLSMR; AID 449768, 2010; hit rate 1.3% among 110,000; B-score at 10 µM; Sodium-dependent dopamine transporter (Homo sapiens), Q01959; LLC-PK1 hDAT cells, [14C]-dopamine uptake with cocaine IC80; actives deviate in either direction;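 active means Z score or B-score, a plate-position-corrected score, falls beyond the plate's 99.7% confidence bounds, in either direction; inactive means both scores lie inside the 99.7% bounds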;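 further: scored against the spread of the other compound wells on the same plate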
CYP2C9 act – human CYP2C9 activators, primary screen, biochemical, luminescence | hit rate 1.4% among 96,000 | recombinant CYP2C9, luciferin-H conversion; active compounds read high; factor 1 = untreated enzyme, 0 = blocked | activation factor at 5 µM | AID 1024, 2008 | Cytochrome P450 2C9 (Homo sapiens), P11712;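 active means activation factor of 2 or more for CYP2C9 at a 5 µM dose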;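 further: 0 = sulfaphenazole-blocked wells and 1 = vehicle-only wells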
* = called active by the depositor; · = no result shown.

SMILES	CYP2C9 inhib	CYP2C19 activ	CYP2C19 inhib	D1 mod	hDAT+cocaine	CYP2C9 act
O=C(CSc1nnc(-c2cc(-c3cccs3)nc3ccccc23)o1)NC1CCCCC1	50*	0.9	8	·	-0.43	0.5
O=C(NCc1ccc2c(c1)OCO2)C1CCCN1C(=O)Nc1cccc(F)c1 (stereo not given)	·	·	·	0.48	-0.44	·
COc1cccc(C2C(C(=O)c3cc4ccccc4o3)=C(O)C(=O)N2c2cc(C)on2)c1OC (stereo not given)	30	1	-4	-0.51	·	0.7
O=C(CCCn1c(=O)[nH]c2cc(Cl)ccc2c1=O)NCCCN1CCCC1	69*	0.9	8	-0.96	0.62	0.3
CC(=O)NC(CCS(C)(=O)=O)C(=O)Nc1ccc(F)cc1Cl (stereo not given)	5	0.9	7	-0.23	·	0.9
Cc1ccc(C2C(C=Nc3c(C)n(C)n(-c4ccccc4)c3=O)=C(c3ccccc3)Oc3ccccc32)cc1 (stereo not given)	14	0.8	18	·	0.24	0.9
Cc1cc(C)c(S(=O)(=O)N(C2=NCCS2)S(=O)(=O)c2c(C)cc(C)cc2C)c(C)c1	·	·	·	·	-0.69	·
C=CCc1ccc(OCC(O)CN2CCCCC2C)c(OC)c1 (stereo not given)	-10	0.8	16	·	0.7	1.1
O=C(CC(NCCc1ccccc1)C(=O)O)Nc1ccc(O)cc1 (stereo not given)	2	1	-2	·	·	1
Cc1csc(C(C#N)C(=O)c2ccc(S(=O)(=O)N3CCCC3)cc2)n1 (stereo not given)	72*	0.8	22	1	-0.3	0.3
CCSc1nc2ccccc2n1C(=O)/C=C\c1ccc(OC)c(OC)c1	10	1	4	·	-1	0.9
CCNC(=O)NC(=O)C(C)Sc1nc2ccccc2n1CC(C)C (stereo not given)	-30	0.8	19	·	0.037	1.3
COc1ccc2c(c1)nc(N)n2Cc1ccccc1	10	0.1	85*	·	0.48	0.9
COC(=O)c1[nH]c2ccc(C)cc2c1NC(=O)CN1CCCc2ccccc21	85*	0.8	23	2.2	1	0.2
Cc1nc(SC(C(=O)c2ccccc2)c2ccccc2)n[nH]1 (stereo not given)	49	0.2	78*	·	-1.5	0.5
c1ccc2c(N3CCCCC3)nc(N3CCCC3)nc2c1	2	1.1	-7	-1.3	0.58	1
CCCCOC(=O)Nc1sc2c(c1C(=O)OC)CCC2	-23	1.2	-20	·	-0.13	1.2
O=C(COCc1nc2ccccc2c(=O)[nH]1)NC1CCCC1	19	0.6	38	1.3	1.7	0.8
NC(=S)NNC(=O)c1ccccc1	3	1.1	-7	·	-0.00038	1
O=C(O)C1=C[C@@H](c2ccc(Br)cc2)C[C@@H](OCCCCO)O1	·	·	·	·	0.62	·
Cc1cccc(NC(=O)CCNS(=O)(=O)c2cccc3nsnc23)c1	18	0.3	67*	0.63	1.8*	0.8
COc1cccc(=O)c2c(C)n(C)c(C)c12	9	1	-1	0.075	-0.0054	0.9
Cc1ccc(C)c(C(=O)Nc2c(C(N)=O)oc3ccccc23)c1	-22	0.9	10	0.7	0.34	1.2
Cc1cc(C)n(-c2ccc(C(=O)OCn3nnc4ccccc4c3=O)cc2)n1	11	0.9	14	·	-0.099	0.9
COc1ccc(CC(=O)OCC(=O)Nc2c(C)n(C)n(-c3ccccc3)c2=O)cc1	-18	1.2	-23	0.36	0.17	1.2
SMILES	CYP2C9 inhib	CYP2C19 activ	CYP2C19 inhib	D1 mod	hDAT+cocaine	CYP2C9 act
COc1ccc(N2CCN(C(=O)Cc3ccc(-n4c(=O)[nH]c5ccccc5c4=O)cc3)CC2)cc1	·	·	·	-0.035	-0.85	·
COc1ccc(OC)c(C(c2nnnn2Cc2ccccc2)N2CCN(C3CCCCC3)CC2)c1 (stereo not given)	8	1	1	·	0.19	0.9
O=C(c1ccccc1Cl)N1CCCC(c2nc3c(nnn3Cc3ccccc3)c(=O)[nH]2)C1 (stereo not given)	84*	0.9	12	1.4	1.8	0.2
COc1cccc(C(=O)N2CCN(S(C)(=O)=O)CC2)c1	9	0.7	28	·	-0.64	0.9
Cc1ccc2c(c1)c1ncnc(N3CCC4(CC3)OCCO4)c1n2C	62*	0.9	12	2	0.15	0.4
O=C(CSc1nnnn1-c1ccccc1)CSc1nnnn1-c1ccccc1	72*	0	98*	0.45	1.4	0.3
CCOC(=O)N1CCN(S(=O)(=O)/C=C/c2ccccc2)CC1	-14	0.1	85*	0.14	-0.64	1.1
O=C(CN(c1ccccc1)S(=O)(=O)c1ccccc1[N+](=O)[O-])NN=C1CCCCCCC1	35	0.4	64*	·	1.2	0.6
COCCN1Cc2cccc(C(=O)NC(C)c3cccs3)c2C1=O (stereo not given)	28	0.4	63*	·	0.055	0.7
C=CCc1ccc(OCCCOc2ccc(C)cc2OC)c(OC)c1	32	0.4	59*	·	-0.51	0.7
COc1cc(C(=O)NCCc2nc3ccccc3n2C)cc(OC)c1OC	·	·	·	-1	0.64	·
COC(=O)c1cn(NC(=O)c2cc(OC)cc(OC)c2)c(=O)c2ccccc12	78*	0.8	15	·	0.028	0.2
COc1ccc(CNC(=O)COC(=O)c2cc(-c3ccco3)nc3ccccc23)cc1	38	1	0	·	·	0.6
O=C(N/N=C/C=C/c1ccccc1)c1cc2c(ccc3ccccc32)o1	-10	1.1	-5	·	-0.053	1.1
COc1ccc(NC(=O)CNS(=O)(=O)c2ccccc2)cc1Cl	-60	0.4	63*	0.73	-0.79	1.6
Cc1cccc(C(=O)Nc2ncc(CN3CCOCC3)s2)c1	-1	0.9	12	-0.011	-0.97	1
Cc1cccc(C)c1C(=O)N[C@@H](Cc1ccccc1)C(=O)O	·	·	·	·	0.36	·
CCCCc1ccc(Nc2ncnc3nc[nH]c23)cc1	42	0.5	53*	-2.3	·	0.6
CCN(c1cccc(C)c1)S(=O)(=O)c1cccc2nsnc12	53*	0.1	89*	-0.52	·	0.5
COc1cc2c(cc1OC)CN(C(=O)c1cc3ccccc3oc1=O)CC2	-49	0.9	13	1	0.23	1.5
Cc1cc(C)n(S(=O)(=O)c2ccc(C(C)(C)C)cc2)n1	36	0.2	76*	0.54	0.46	0.6
O=C(O)c1ccc(NS(=O)(=O)/C=C/c2ccccc2)cc1	5	0.9	6	·	-0.38	0.9
CCOC(=O)c1cc(-c2ccc(OC)cc2)nc2c1c(C)nn2CCC#N	19	0.8	18	·	-0.07	0.8
CC(=O)Nc1nc(-c2ccccc2)nc(C)c1C(C)=O	-5	1	-3	0.033	-8.5*	1
CCCCCC(=O)Nc1ccc(S(=O)(=O)Nc2nccnc2OC)cc1	-6	1.1	-8	·	-1.1	1.1
COCCNC(=O)CN1CCC(NC(=O)Nc2ccc(C(F)(F)F)cc2)CC1	10	0.8	22	-0.7	-2.4	0.9
